# Measured values reported in PubChem BioAssay (NCATS).
# Inconclusive results are not listed. Where a call stands in place of a potency, no number is given. A number with no mark means an inactive call. Active and inactive are the calls of the source. Calls come from the whole dose curve; as a rule, active = well fitted curve in the direction sought with a large enough effect; inconclusive = small, poorly fitted or top-dose-only effect, or another doubt; inactive = no such curve, though single readings can be large; an effect the other way counts as inactive or inconclusive.
# How the values were obtained:
# [1] = Quantitative High-Throughput drug screen in 47 multiple myeloma cell lines against the NCATS MIPE library collection: KMS26_JCRB cell viability assay (AID 1918975); note: nearly all actives have a fitted effect of over 45% in size
# Procedure, shortened: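 Approved and investigational drugs from MIPE 4.0 were added by pin tool to 500 cells per well. After 48 hours at 37C, ATP-based CellTiter-Glo luminescence indicated remaining viability.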
# [2] = Quantitative High-Throughput drug screen in 47 multiple myeloma cell lines against the NCATS MIPE library collection: MMM1_PLB cell viability assay (AID 1918976); note: nearly all actives have a fitted effect of over 35% in size
# Procedure, shortened: (§1)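 500 cells/well per myeloma line exposed to pinned MIPE 4.0 compounds for 48 h at 37 °C, 5% CO2. Viability read as ATP by CellTiter-Glo luminescence, normalised to DMSO-only (100%) and media-only (0%) wells.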
# [3] = Quantitative High-Throughput drug screen in 47 multiple myeloma cell lines against the NCATS MIPE library collection: MOLP8_DSMZ cell viability assay (AID 1918977); note: nearly all actives have a fitted effect of over 45% in size
# Procedure, shortened: as §1
# [4] = Quantitative High-Throughput drug screen in 47 multiple myeloma cell lines against the NCATS MIPE library collection: MM1S_ATCC cell viability assay (AID 1918980); note: nearly all actives have a fitted effect of over 45% in size
# Procedure, shortened: as §1
# [5] = Quantitative High-Throughput drug screen in 47 multiple myeloma cell lines against the NCATS MIPE library collection: MM1R_ATCC cell viability assay (AID 1918981); note: nearly all actives have a fitted effect of over 35% in size
# Procedure, shortened: as §1
# [6] = Quantitative High-Throughput drug screen in 47 multiple myeloma cell lines against the NCATS MIPE library collection: LP1_DSMZ cell viability assay (AID 1918982); note: nearly all actives have a fitted effect of over 35% in size
# Procedure, shortened: as §1
# [7] = Quantitative High-Throughput drug screen in 47 multiple myeloma cell lines against the NCATS MIPE library collection: L363_DSMZ cell viability assay (AID 1918984); note: nearly all actives have a fitted effect of over 40% in size
# Procedure, shortened: as §1
# [8] = Quantitative High-Throughput drug screen in 47 multiple myeloma cell lines against the NCATS MIPE library collection: OCIMY5_PLB cell viability assay (AID 1918988); note: nearly all actives have a fitted effect of over 65% in size
# Procedure, shortened: as §1
# [9] = Quantitative High-Throughput drug screen in 47 multiple myeloma cell lines against the NCATS MIPE library collection: OPM1_PLB cell viability assay (AID 1918989); note: nearly all actives have a fitted effect of over 40% in size
# Procedure, shortened: as §1
# [10] = Quantitative High-Throughput drug screen in 47 multiple myeloma cell lines against the NCATS MIPE library collection: SKMM1_PLB cell viability assay (AID 1919863); conditions: SKMM1 myeloma viability, CellTiter-Glo ATP, 48 h; viability: stronger effect = lower value; note: nearly all actives have a fitted effect of over 35% in size; for viability: series mostly up to about 46 µM
# Procedure, shortened: as §1
# [11] = Quantitative High-Throughput drug screen in 47 multiple myeloma cell lines against the NCATS MIPE library collection: U266_ATCC cell viability assay (AID 1919864); note: nearly all actives have a fitted effect of over 35% in size
# Procedure, shortened: as §1
# [12] = Quantitative High-Throughput drug screen in 47 multiple myeloma cell lines against the NCATS MIPE library collection: XG6_PLB cell viability assay (AID 1919865); note: nearly all actives have a fitted effect of over 40% in size
# Procedure, shortened: as §1
# [13] = Quantitative High-Throughput drug screen in 47 multiple myeloma cell lines against the NCATS MIPE library collection: XG1_PLB cell viability assay (AID 1919866); note: nearly all actives have a fitted effect of over 35% in size
# Procedure, shortened: as §1
# [14] = Quantitative High-Throughput drug screen in 47 multiple myeloma cell lines against the NCATS MIPE library collection: VP6_DJ cell viability assay (AID 1919867); note: nearly all actives have a fitted effect of over 40% in size
# Procedure, shortened: as §1
# [15] = Quantitative High-Throughput drug screen in 47 multiple myeloma cell lines against the NCATS MIPE library collection: NCIH929_DSMZ cell viability assay (AID 1918978); note: nearly all actives have a fitted effect of over 35% in size
# Procedure, shortened: as §1
# [16] = Quantitative High-Throughput drug screen in 47 multiple myeloma cell lines against the NCATS MIPE library collection: OCIMY1_PLB cell viability assay (AID 1918979); note: nearly all actives have a fitted effect of over 35% in size; for viability: series mostly up to about 46 µM
# Procedure, shortened: as §1
# [17] = Quantitative High-Throughput drug screen in 47 multiple myeloma cell lines against the NCATS MIPE library collection: KMS28PE_JCRB cell viability assay (AID 1918983); note: nearly all actives have a fitted effect of over 35% in size
# Procedure, shortened: as §1
# [18] = Quantitative High-Throughput drug screen in 47 multiple myeloma cell lines against the NCATS MIPE library collection: KMS34_JCRB cell viability assay (AID 1918985); note: nearly all actives have a fitted effect of over 40% in size
# Procedure, shortened: as §1
# [19] = Quantitative High-Throughput drug screen in 47 multiple myeloma cell lines against the NCATS MIPE library collection: OCIMY7_PLB cell viability assay (AID 1918987); note: nearly all actives have a fitted effect of over 65% in size
# Procedure, shortened: as §1
# Potency is the fitted concentration of half-maximal effect.
Structure (SMILES),Potency [1],Potency [2],Potency [3],Potency [4],Potency [5],Potency [6],Potency [7],Potency [8],Potency [9],Potency [10],Potency [11],Potency [12],Potency [13],Potency [14],Potency [15],Potency [16],Potency [17],viability [10],Potency [18],Potency [19]
COc1ccc2cc3[n+](cc2c1OC)CCc1cc2c(cc1-3)OCO2,5.9 µM (active),6.62 µM (active),14.8 µM (active),14.8 µM (active),4.69 µM (active),4.69 µM (active),6.62 µM (active),14.8 µM (active),18.7 µM (active),14.8 µM (active),9.35 µM (active),16.6 µM (active),16.6 µM (active),7.43 µM (active),–,–,–,–,–,–
O=C(O)CSCC(=O)NC1CCSC1=O (centres undefined),inactive,–,inactive,–,–,inactive,–,–,inactive,–,–,inactive,inactive,–,inactive,inactive,inactive,130%,–,–
CCN(CC)CCn1c(=O)c(Cc2ccc(OC)cc2)nc2ccccc21,inactive,–,–,–,inactive,inactive,inactive,inactive,inactive,–,inactive,–,inactive,–,inactive,inactive,inactive,134%,–,–
COc1ccc(-c2ccc3cc(C(=O)O)ccc3c2)cc1C12CC3CC(CC(C3)C1)C2,–,2.64 µM (active),–,5.26 µM (active),7.43 µM (active),–,–,inactive,–,–,5.26 µM (active),–,inactive,–,inactive,inactive,inactive,119%,inactive,–
CC(C)C[C@H](NC(=O)[C@H](CCc1ccccc1)NC(=O)CN1CCOCC1)C(=O)N[C@@H](Cc1ccccc1)C(=O)N[C@@H](CC(C)C)C(=O)[C@@]1(C)CO1,–,0.0833 µM (active),0.0019 µM (active),0.0023 µM (active),0.0037 µM (active),0.0093 µM (active),0.001 µM (active),0.0033 µM (active),0.0093 µM (active),0.0209 µM (active),0.0047 µM (active),0.001 µM (active),0.001 µM (active),0.001 µM (active),0.001 µM (active),0.0093 µM (active),–,–,0.0059 µM (active),–
O=C(O)c1cc(=O)[nH]c(=O)[nH]1,inactive,–,–,inactive,inactive,inactive,inactive,–,inactive,–,inactive,inactive,inactive,inactive,inactive,–,5.9 µM (active),112%,–,–
CN(C)c1ccc(C(=C2C=CC(=[N+](C)C)C=C2)c2ccc(N(C)C)cc2)cc1,–,0.132 µM (active),0.0526 µM (active),0.105 µM (active),0.132 µM (active),0.418 µM (active),–,0.0743 µM (active),0.0118 µM (active),0.0662 µM (active),1.05 µM (active),0.0833 µM (active),0.0235 µM (active),0.0296 µM (active),0.0264 µM (active),2.09 µM (active),–,–,–,–
CO[C@@]12[C@H](COC(N)=O)C3=C(C(=O)C(C)=C(N)C3=O)N1C[C@@H]1N[C@@H]12,–,23.5 µM (active),23.5 µM (active),–,11.8 µM (active),–,–,26.4 µM (active),26.4 µM (active),20.9 µM (active),20.9 µM (active),–,20.9 µM (active),20.9 µM (active),26.4 µM (active),–,23.5 µM (active),–,26.4 µM (active),18.7 µM (active)
Cc1ccnc2c1NC(=O)c1cccnc1N2C1CC1,inactive,–,inactive,4.69 µM (active),inactive,inactive,inactive,inactive,inactive,–,16.6 µM (active),23.5 µM (active),–,26.4 µM (active),–,inactive,inactive,–,–,–
Nc1nc(N)nc(-c2cc(Cl)ccc2Cl)n1,–,0.0526 µM (active),inactive,–,inactive,inactive,inactive,–,inactive,–,inactive,–,inactive,6.62 µM (active),inactive,inactive,inactive,131%,inactive,–
Cc1nnc(C(=O)NC(C)(C)c2nc(C(=O)NCc3ccc(F)cc3)c(O)c(=O)n2C)o1,–,7.43 µM (active),inactive,inactive,inactive,inactive,inactive,–,inactive,–,inactive,inactive,inactive,inactive,inactive,inactive,–,152%,–,–
O=C(NCC1CN(c2ccc(N3CCOCC3=O)cc2)C(=O)O1)c1ccc(Cl)s1 (centres undefined),inactive,–,inactive,–,inactive,–,–,–,inactive,–,inactive,inactive,inactive,–,inactive,inactive,inactive,135%,–,–
CN(Cc1cc(Br)cc(Br)c1N)C1CCCCC1,–,33.2 µM (active),inactive,–,–,–,inactive,–,inactive,–,–,inactive,–,–,–,–,inactive,–,–,–
COc1ccc2c(c1)c(CC(=O)OCC(=O)O)c(C)n2C(=O)c1ccc(Cl)cc1,–,4.18 µM (active),inactive,–,–,inactive,inactive,–,inactive,–,inactive,inactive,inactive,–,inactive,inactive,inactive,138%,inactive,–
